Compound activity from PubChem BioAssay.
HCMV inh = blocks human cytomegalovirus replication. HFF cells, HCMV-luciferase reporter, 72 h; hits give low values. activity change, negative = inhibition, % at 57.5 µM. AID 1259415. 410,000 compounds, 4.5% hits; in the data active = activity change below about -60%; inconclusive = no clear call, values can overlap the other calls; inactive = above about -39%
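Luciferase read-out from HCMV-luciferase-infected HFFs (MOI 1 PFU/cell) 72 h post infection at 37C; compounds added after 16 h cell attachment; activity normalized between buffer-only basal and Salinomycin (10uM) inhibitor controls.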
SARS PLpro yeast = inhibitors of SARS-CoV papain-like protease in yeast; S. cerevisiae expressing SARS-CoV PLpro, growth rescue; Potency, µM (top dose mostly 32.9 µM), actives largely listed as activators; 330,000 compounds, 0.19% hits; calls by dose curve; note: nearly all actives have a fitted effect of over 55% in size
LASV entry inh = blocks Lassa virus binding to or entry into cells | Lassa virus pseudotype entry inhibition, cell reporter | Potency, µM (series often up to 37.9 µM), most hits filed as inhibitors | 300,000 compounds, 1.2% hits; calls by dose curve; tested in HEK293 cells; note: nearly all actives have a fitted effect of over 50% in size
MARV entry inh = Marburg virus entry inhibition | AID 540276 | Potency, µM (series often up to 37.8 µM), usual class: inhibitors | 300,000 compounds, 1.8% hits | Marburg virus pseudotyped entry inhibition, cell reporter; calls by dose curve; tested in HEK293 cells
FMDV antiviral = antivirals against foot and mouth disease virus; 410,000 compounds, 1.2% hits; Potency, µM (highest dose often 57.9 µM), actives largely listed as inhibitors; FMDV antiviral cell-based qHTS; calls by dose curve; tested in HEK293T cells; note: read-out not given here; nearly all actives have a fitted effect of over 45% in size
HCV inh = blocks hepatitis C virus. Huh7.5.1 HCVcc-Cre infection, luciferase reporter, 44 h. Potency, µM (titrated, usually from 41.8 µM), actives largely listed as inhibitors. 340,000 compounds, 3.4% hits. AID 651820; active = well fitted inhibition curve with a large enough effect; inconclusive = small, poorly fitted or top-dose-only effect, or another doubt; inactive = no such curve, though single readings can be large or run the other way
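Whole-lifecycle infectious HCVcc-Cre system; cells 1,000/well, compound then virus (~0.5 moi) added 4 h after plating, 44 h culture. Luciferase read 15 sec following 15 min substrate incubation, room temp.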
Hits are given with their value; 0 = inactive; ? = inconclusive; - = no result given; [ ] = remark or other dose. Hits are enriched below; roughly 8% of the tested compounds scored in any of these assays.

SMILES | HCMV inh | SARS PLpro yeast | LASV entry inh | MARV entry inh | FMDV antiviral | HCV inh
CCOC(=O)C1=C(c2cccc(Oc3ccccc3)c2)NC(=S)NC1C (stereo not drawn) | ? | 0 | ? | ? | 0 | 8.9µM
COc1ccc(S(=O)(=O)Nc2ccc3c(c2)N(C(C)=O)CCC3)cc1F | 0 | - | ? | - | 10µM | -
O=C(NC1CCC(O)CC1)c1ccc(-c2ccc([N+](=O)[O-])cc2)o1 (stereo not drawn) | 0 | 0 | - | - | 0 | ?
COc1ccc(N2CC(C)(C)C[C@H]2/C=C/C(=O)OC(C)(C)C)cc1 | 0 | - | - | - | - | -
Nc1nc(N)c(Cc2ccc(Cl)cc2Cl)c(N)n1 | -73.5 | 0 | 0 | 0 | ? | ?
CCOC(=O)c1ccccc1NC(=O)Nc1ccc(OC)c(OC)c1 | 0 | 0 | 0 | 0 | 0 | 0
Cc1nn(-c2ccccc2)c2nc(N)c(C#N)c(-c3ccc(O)c(O)c3)c12 | -62.3 | 0 | ? | ? | 0 | 11.2µM
Cc1ncc2c(c1CNS(=O)(=O)N(C)C)CCN(C(=O)/C=C/c1ccccc1Cl)C2 | - | - | - | - | 0 | -
CN(C)C(=O)c1ccc(-c2cncnc2N2CCNCC2)cc1 | - | - | - | - | 0 | -
CCCNC(=O)c1cc2c(c(-c3cccc(-c4ccc(F)cc4)c3)n1)[C@H](CCO)N(S(=O)C(C)(C)C)C2 (stereo partly drawn) | 0 | - | - | - | 0 | -
Cn1cc(C(=O)c2ccc(Cl)cc2)cc1-c1nc2ccccc2n1C | -69 | 0 | ? | ? | 16µM | 25µM
COc1cccc(/C=C2/SC(=S)N(CCC(=O)N3CCOCC3)C2=O)c1 | 0 | 0 | ? | 5µM | 0 | ?
CC(C)(C)OC(=O)NN1CC(=O)N2Cc3ccccc3C[C@@H]2C1=O | 0 | 0 | - | - | 0 | 0
O=C(CCl)NC1CCCc2ccccc21 (stereo not drawn) | -109 | 0 | 0 | ? | ? | 0
O=C(NCC(c1cccs1)N1CCOCC1)C1CCN(S(=O)(=O)c2cccc(C(F)(F)F)c2)CC1 (stereo not drawn) | 0 | 0 | 0 | 0 | 0 | 0[8.37 µM]
Cc1ccc(C(=O)NCC(=O)OCC(=O)N(CC(C)C)c2c(N)n(Cc3ccccc3)c(=O)[nH]c2=O)s1 | ? | - | - | - | 0 | -
NS(=O)(=O)c1ccc(NC(=O)N2c3ccccc3Sc3ccccc32)cc1 | -63 | 0 | ? | 0 | - | 0
Cc1cccc(OCCCC(=O)Nc2ccc(Br)cc2)c1 | 0 | 0 | 0 | 11µM | 0 | ?
CC(=O)OC[C@H]1O[C@H](C#Cc2ccccc2)C=C[C@H]1OC(C)=O | - | - | - | 0 | - | -
Cc1ccc(/C=N/NC(=O)CNC(=O)COc2ccccc2)cc1 | -61.3 | 0 | 0 | 0 | 0 | 0
C=CCN(c1ccccc1Cl)S(=O)(=O)c1cccc(C(=O)NCCc2ccc(OC)cc2)c1 | -65 | 0 | 12µM | ? | 0 | ?
COc1ccc(N(CC2CO2)S(=O)(=O)c2ccccc2)cc1 (stereo not drawn) | -62 | 0 | 0 | 0 | 0 | 0
c1ccc(Cn2ncc3c(N4CCN(c5ccccc5)CC4)ncnc32)cc1 | ? | - | - | - | 22.4µM | -
CC(Oc1ccc(Cl)cc1)c1ccnn1S(=O)(=O)c1ccc(Cl)cc1 (stereo not drawn) | 0 | 0 | 0 | 0 | ? | ?
CC(=O)NN1C(=O)c2ccc3c4c(ccc(c24)C1=O)C(=O)N(NC(C)=O)C3=O | -104.0 | 0 | - | - | 0 | 10µM
SMILES | HCMV inh | SARS PLpro yeast | LASV entry inh | MARV entry inh | FMDV antiviral | HCV inh
CCN(CC)S(=O)(=O)c1ccc2oc(Nc3ccc(OC)cc3OC)nc2c1 | 0 | 0 | 0 | 0 | 0 | 10µM
COc1cccc(CN(C)C(=O)c2cc(COc3ccc4ncccc4c3)on2)c1 | -86.2 | 0 | ? | 0 | 11.2µM | 5.62µM
Cc1nn(C(C)C)c(C)c1CN1CCN(Cc2ccsc2)C(CCO)C1 (stereo not drawn) | 0 | 0 | 0 | 0 | 0 | 0
CCN1C(=O)[C@@H]2[C@H]3[C@H](O)[C@H](O)CC(=NO[C@H](C)c4cn([C@H](CO)Cc5ccccc5)nn4)[C@@H]3CC[C@H]2C1=O | - | - | 0 | 0 | - | -
COC(=O)Nc1nc2ccc(S(=O)c3ccccc3)cc2[nH]1 (stereo not drawn) | 0 | - | - | - | 0 | -
CCCCOC(=O)NS(=O)(=O)c1sc(CC(C)C)cc1-c1ccc(Cn2c(CC)nc3c(C)cc(C)nc32)cc1 | - | 0 | 9.2µM | 10µM | - | 12.6µM
Cn1cnc([N+](=O)[O-])c1Sc1nc(N)nc2c1ncn2C1CC(O)C(CO)O1 (stereo not drawn) | -82.2 | - | ? | ? | ? | ?
Cc1ccc(CNC(=O)c2ccc(N3CCc4ccccc43)c([N+](=O)[O-])c2)cc1 | ? | 0 | ? | ? | 0 | 6.31µM
Cc1nc(NC(=O)c2cccs2)ccc1Br | 0 | 0 | 6.3µM | ? | 0 | ?
Cc1ccc(N(CC(=O)Nc2cc(C)cc(C)c2)S(=O)(=O)c2c(C)noc2C)cc1 | -85 | 0 | - | - | ? | ?
COc1cc(/C=N/NC(=O)c2ccc(O)cc2)ccc1Oc1ccc([N+](=O)[O-])cn1 | -61.7 | 0 | 0 | ? | 0 | ?
Cc1ccc(S(=O)(=O)N2CCOCC2)cc1NC(=O)CSc1nnc2cc(C)c3ccccc3n12 | -63.3 | 0 | ? | ? | ? | ?
O=C(O)c1cc(-c2ccc(Br)s2)nc2ccccc12 | 0 | 0 | - | - | 0 | 0
COc1ccc(NC(=O)CCNS(=O)(=O)c2cccc3nsnc23)cc1Cl | 0 | - | 0 | 0 | 0 | -
CCc1ccc(NC(=O)c2ccc(F)c(S(=O)(=O)NCC3COc4ccccc4O3)c2)cc1 (stereo not drawn) | -90.7 | 0 | 16.4µM | 11.6µM | 0 | ?
CCCCN(C)CCNC(=O)Cn1c(=O)sc2ccccc21 | 0 | 0 | - | - | 0 | 0
Cc1[nH]nc2c1C(c1cn[nH]c1-c1ccc(F)cc1)C(C#N)=C(N)O2 (stereo not drawn) | 0 | ? | 0 | 0 | 22µM | 0
CC(C)(C)C1=CC(=Nc2ccccc2N)C=C(C(C)(C)C)C1=O | 0 | 0 | 0 | ? | ? | 0
Cc1cc(Br)ccc1OCCCCN1CCCCC1 | 0 | 0 | 0 | ? | 0 | 10µM
O=C(/C=C\c1ccccc1)Nc1ccc(NC(=O)c2ccco2)cc1 | -101 | 0 | 0 | 0 | 0 | ?
CCOc1ccc(S(=O)(=O)NCCc2sc3nc(-c4ccc(F)cc4)nn3c2C)cc1 | ? | - | ? | - | 0 | -
CCOc1ccc(-c2nn(-c3ccccc3)cc2C2NC(=O)NC(C)=C2C(=O)OC(C)C)cc1C (stereo not drawn) | 0 | - | 0 | ? | 0 | -
c1ccc2sc(-c3ccc4c(c3)OCO4)nc2c1 | - | 0 | 9.2µM | ? | 0 | ?
CC1(C(=O)NS(=O)(=O)c2ccccc2C(F)(F)F)CCN1C(=O)CCC1CCCC1 (stereo not drawn) | 0 | - | - | - | 0 | -
CCN(CC)S(=O)(=O)c1cc(NC(=O)c2ccccc2OCc2c(C)noc2C)ccc1C | 0 | - | 11µM | ? | 0 | 0
CCCCNC(=O)NNC(=O)c1cc(C)on1 | 0 | 0 | 0 | 0 | 0 | 0
CCOC(=O)C1=CCN(Cc2ccccc2)CC1 | 0 | 0 | 0 | 0 | 0 | 0
